Inconclusive results are not listed. A call without a number means that no potency is given here. Active and inactive are the calls of the source. Calls come from the whole dose curve; as a rule, active = well fitted inhibition curve with a large enough effect; inconclusive = small, poorly fitted or top-dose-only effect; inactive = no such curve, though single readings can be large or run the other way. Where a SMILES comes first, the peptide text is derived from it. [ ]: non-standard residue; d: D form. ξ: configuration not given here. ξPhe(βξ-Me) = CC(c1ccccc1)C(N)C(=O)O; GABA = NCCCC(=O)O

The experiment is described as follows: P-glycoprotein substrates identified in KB-3-1 adenocarcinoma cell line, qHTS therapeutic library screen (AID 1346986). Note: nearly all actives have a fitted effect of over 60% in size. To be noted: KB-3-1 parental cells viability, CellTiter-Glo, 72 h; series mostly up to 44.5 µM. Put shortly:
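Viability by CellTiter-Glo after 72 h compound exposure at 37 degree C, 5% CO2. Cytotoxic call: curve class -1.1 to -2.4, maximum response >50%, AC50 < 10 uM, compared across KB-3-1 and P-gp-overexpressing KB-8-5-11.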
(qHTS replaces the single test concentration by a dilution series.)
On to `CC(=O)O[C@@H]1C[C@]2(C)[C@@]3(CCC4[C@@]5(C)CC[C@H](O[C@@H]6O[C@H](C(=O)O)[C@@H](O)[C@H](O[C@@H]7O[C@H](CO)[C@H](O)[C@H](O)[C@H]7O[C@@H]7O[C@@H](C)[C@H](O)[C@@H](O)[C@H]7O[C@@H]7OC[C@](O)(CO)[C@H]7O)[C@H]6O[C@@H]6O[C@H](CO)[C@H](O)[C@H](O)[C@H]6O)C(C)(C)C5CC[C@]42C)O[C@@H](O)[C@]12C3CC(C)(C)[C@@H](OC(=O)/C=C/c1ccc(O)c(O)c1)[C@@H]2OC(=O)/C=C/c1ccccc1` (stereo partly specified), for which the outcome was “inactive [at 9.29 µM]”.

For `CC(=O)NCCCCn1c2c(c3ccccc31)C(=O)NCC2`, the Potency result was “inactive”.

Regarding `O=C(O[C@@H]1O[C@H](CO)[C@@H](O)[C@H](O)[C@H]1O)c1c(O)cc(O)cc1/C=C/c1ccccc1`, the Potency entry was “inactive”.

Regarding `CCC(=O)N[C@@H]1Cc2ccccc2[C@H](c2ccccc2)C1`, the Potency entry is “inactive”.

For `CCC(NC(=O)CC(NC(=O)C(CO)NC(=O)C(CC)NC(=O)c1ccc[nH]1)c1ccccc1)C(=O)O` (stereo unspecified), the Potency result was “inactive”.

In the case of `CC(CCC1(O)OC2CC3C4CCC5CC(O[C@@H]6O[C@H](CO)[C@@H](O)[C@H](O)[C@H]6O[C@@H]6OC[C@@H](O)[C@H](O)[C@H]6O)C(O)CC5(C)C4CCC3(C)C2C1C)CO[C@@H]1O[C@H](CO)[C@@H](O)[C@H](O)[C@H]1O` (stereo partly specified), the outcome was “inactive [at 9.29 µM]”.

For the molecule `OC[C@H]1O[C@@H](OC(CCCCc2ccc(O)cc2)CCc2ccc(O)cc2)[C@H](O[C@@H]2OC[C@](O)(CO)[C@H]2O)[C@@H](O)[C@@H]1O` (stereo partly specified), the Potency result was “inactive”.

For the molecule `COc1cc(COC2OC(CO)C(O)C(O)C2O)cc(OC)c1O` (stereo unspecified), the Potency result was “inactive”.

`CC(C)CC1NC(=O)C(C(C)c2ccccc2)NC(=O)C(C(C)C)NC(=O)C(C)NC(=O)CCCNC(=O)C(Cc2c[nH]c3ccccc23)NC(=O)C(C)NC1=O` (stereo not drawn) (cyclo([GABA]AV[ξPhe(βξ-Me)]LAW); configuration not given here): the Potency result is “inactive”.

`N#CC1C(=O)Nc2scc(-c3ccc(-c4ccccc4O)cc3)c2C1=O` (stereo unspecified): the Potency result was “inactive”.

As to `C=C1[C@H]2CC[C@]3(O)[C@@](CC[C@@H]4[C@](C)(C(=O)O)CCC[C@]43C)(C2)[C@H]1OC(=O)/C(C)=C\C`, the Potency entry is “inactive”.

Values taken from PubChem BioAssay (NCATS).
